# PubChem BioAssay (EPA / NIEHS)
# Inconclusive results are not listed. The source made the active and inactive calls. How the source made its calls, unless noted: active means hit-call score of the fitted dose curve at least 0.9, where 1 is the maximum; inactive means score below 0.9.
# Assays:
# [1] = ATG_AP_1_CIS: Attagene CIS-FACTORIAL HepG2 Assay for human Activator Protein 1 (AP-1) (AID 2282931); conditions: HepG2 Attagene cis-factorial AP-1 reporter mRNA; actives raise or lower the signal
# How it was run: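 Bidirectional concentration-response fitting against DMSO controls. Underlying signal: reporter mRNA from cis-promoter constructs in transiently transfected HepG2, measured after 24 h by RT-PCR and capillary electrophoresis.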
# [2] = target: Hepatocyte nuclear factor 3-beta (Homo sapiens) (UniProt Q9Y261); experiment: ATG_FoxA2_CIS: Attagene CIS-FACTORIAL HepG2 Assay for human Forkhead box A2 (FOXA2) (AID 2282942); conditions: HepG2 cis-reporter transcription factor activity, 24 h; actives raise or lower the signal
# Sequence of Hepatocyte nuclear factor 3-beta (Homo sapiens) (Q9Y261 whole entry, looked up): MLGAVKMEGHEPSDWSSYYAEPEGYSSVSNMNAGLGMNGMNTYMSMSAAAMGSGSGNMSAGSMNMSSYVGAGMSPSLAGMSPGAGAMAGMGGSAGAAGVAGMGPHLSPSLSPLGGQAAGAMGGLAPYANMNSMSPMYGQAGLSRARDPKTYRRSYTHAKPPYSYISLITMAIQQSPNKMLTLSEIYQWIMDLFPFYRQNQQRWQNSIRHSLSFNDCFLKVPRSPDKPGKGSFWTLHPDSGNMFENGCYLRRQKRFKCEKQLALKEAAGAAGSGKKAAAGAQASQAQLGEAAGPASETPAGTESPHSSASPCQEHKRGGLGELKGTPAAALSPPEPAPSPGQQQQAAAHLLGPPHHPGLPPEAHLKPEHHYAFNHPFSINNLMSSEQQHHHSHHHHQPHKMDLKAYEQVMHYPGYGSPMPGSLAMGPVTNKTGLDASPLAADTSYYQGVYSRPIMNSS
# How it was run: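 In transiently transfected human HepG2 cells, promoter-driven reporter mRNA levels after 24 h chemical exposure are determined via RT-PCR with capillary electrophoresis. DMSO serves as baseline for bidirectional fitting.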
# [3] = target: Hypoxia-inducible factor 1-alpha (Homo sapiens) (UniProt Q16665); experiment: ATG_HIF1a_CIS: Attagene CIS-FACTORIAL HepG2 Assay for human Hypoxia Inducible Factor 1 (HIF1A) (AID 2282951); conditions: HepG2 Attagene cis-factorial HIF1a reporter transcription; actives raise or lower the signal
# Sequence of Hypoxia-inducible factor 1-alpha (Homo sapiens) (Q16665 whole entry, looked up): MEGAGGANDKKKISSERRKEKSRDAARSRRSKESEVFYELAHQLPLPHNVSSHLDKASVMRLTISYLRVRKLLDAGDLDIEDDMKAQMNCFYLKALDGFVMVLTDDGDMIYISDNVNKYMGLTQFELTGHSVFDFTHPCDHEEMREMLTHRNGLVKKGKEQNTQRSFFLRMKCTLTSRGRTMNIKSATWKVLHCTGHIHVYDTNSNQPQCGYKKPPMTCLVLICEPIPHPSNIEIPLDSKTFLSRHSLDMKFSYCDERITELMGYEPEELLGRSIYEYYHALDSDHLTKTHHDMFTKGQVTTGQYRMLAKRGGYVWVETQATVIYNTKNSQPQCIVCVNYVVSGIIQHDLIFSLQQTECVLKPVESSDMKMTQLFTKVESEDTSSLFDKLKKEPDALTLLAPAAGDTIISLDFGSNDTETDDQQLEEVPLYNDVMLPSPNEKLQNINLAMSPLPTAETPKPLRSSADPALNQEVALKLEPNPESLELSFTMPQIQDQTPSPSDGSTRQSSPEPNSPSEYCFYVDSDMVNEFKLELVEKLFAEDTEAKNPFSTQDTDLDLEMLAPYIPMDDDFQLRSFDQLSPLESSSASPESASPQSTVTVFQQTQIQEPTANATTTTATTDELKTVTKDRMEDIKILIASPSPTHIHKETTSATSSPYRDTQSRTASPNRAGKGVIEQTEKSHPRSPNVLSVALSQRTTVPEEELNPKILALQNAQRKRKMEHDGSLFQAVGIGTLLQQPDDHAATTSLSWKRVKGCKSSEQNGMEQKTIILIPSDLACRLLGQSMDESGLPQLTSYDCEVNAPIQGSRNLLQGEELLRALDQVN
# How it was run: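 In this multiplexed cell assay, HepG2 cells bearing transfected cis reporters are dosed for 24 h and reporter mRNA is read by RT-PCR plus capillary electrophoresis; signal increases and decreases are both scored against DMSO.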
# [4] = ATG_RORE_CIS: Attagene CIS-FACTORIAL HepG2 Assay for human RAR-related Orphan Receptor Element (RORE) (AID 2282959); conditions: HepG2 Attagene cis-factorial RORE reporter, mRNA; actives raise or lower the signal
# How it was run: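 Fluorescence intensity of reporter-specific cDNA fragments, separated by capillary electrophoresis, gives the signal. Source: HepG2 liver cells transiently transfected with cis-element reporters and exposed 24 h; DMSO-normalized bidirectional fit.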
# [5] = target: Signal transducer and activator of transcription 3 (Homo sapiens) (UniProt P40763); experiment: ATG_STAT3_CIS: Attagene CIS-FACTORIAL HepG2 Assay for human Signal Transducer and Activator of Transcription 3 (STAT3) (AID 2282963); conditions: HepG2, Attagene cis-factorial STAT3 reporter transcription; actives raise or lower the signal
# Sequence of Signal transducer and activator of transcription 3 (Homo sapiens) (P40763 whole entry, looked up): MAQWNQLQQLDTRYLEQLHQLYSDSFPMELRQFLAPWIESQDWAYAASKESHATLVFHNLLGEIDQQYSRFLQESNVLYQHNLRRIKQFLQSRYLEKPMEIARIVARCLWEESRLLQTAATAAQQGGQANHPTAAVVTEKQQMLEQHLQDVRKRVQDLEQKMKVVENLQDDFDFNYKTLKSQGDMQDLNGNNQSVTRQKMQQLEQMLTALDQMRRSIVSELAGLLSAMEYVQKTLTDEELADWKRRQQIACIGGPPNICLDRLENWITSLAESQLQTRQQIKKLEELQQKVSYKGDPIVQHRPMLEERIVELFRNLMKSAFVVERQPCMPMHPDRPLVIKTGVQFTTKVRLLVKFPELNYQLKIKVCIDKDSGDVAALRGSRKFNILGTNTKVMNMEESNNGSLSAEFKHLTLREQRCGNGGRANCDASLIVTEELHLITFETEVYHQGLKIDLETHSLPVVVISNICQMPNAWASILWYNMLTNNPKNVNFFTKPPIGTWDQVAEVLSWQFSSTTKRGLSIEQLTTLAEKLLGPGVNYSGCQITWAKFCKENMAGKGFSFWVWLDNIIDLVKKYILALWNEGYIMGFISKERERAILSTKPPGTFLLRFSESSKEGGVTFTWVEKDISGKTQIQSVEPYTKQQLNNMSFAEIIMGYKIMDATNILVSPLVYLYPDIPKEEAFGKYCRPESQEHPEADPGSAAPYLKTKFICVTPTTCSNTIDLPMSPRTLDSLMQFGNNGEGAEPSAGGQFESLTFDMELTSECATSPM
# How it was run: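 HepG2, MRTU-transfected, 24 h dosing. RNA → RT → PCR → FAM label → HpaI → CE. Bidirectional fit vs DMSO.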
# [6] = ATG_TCF_b_cat_CIS: Attagene CIS-FACTORIAL HepG2 Assay for human T-Cell-Factor with beta-catenin (TCF/b-cat) (AID 2282965); conditions: HepG2 TCF/beta-catenin cis-reporter transcription, actives raise or lower the signal
# How it was run: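 In this cis-format system, transfected HepG2 cells report endogenous transcription factor activity. Readout after 24 h exposure is reporter transcript abundance from RT-PCR and capillary electrophoresis, analysed for gain or loss of signal versus DMSO.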
# [7] = ATG_TAL_CIS: Attagene CIS-FACTORIAL HepG2 Assay for human TAL Basal Promoter (AID 2282966); conditions: HepG2 Attagene cis-factorial TAL promoter reporter; actives raise or lower the signal;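 further: background control endpoint measuring basal TAL promoter reporter mRNA not a specific factor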
# How it was run: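 After 24 hours of chemical exposure, transfected HepG2 cells yielded RNA that was converted to 6-FAM-labelled, HpaI-digested reporter fragments for capillary electrophoresis. Values derive from bidirectional fitting against DMSO controls.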
# [8] = ATG_TGFb_CIS: Attagene CIS-FACTORIAL HepG2 Assay for human Transforming Growth Factor (TGF) (AID 2282967); conditions: HepG2 Attagene CIS TGFb reporter, mRNA transcription; actives raise or lower the signal
# How it was run: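 Endogenous TGFB1-linked transcription factor activity read as reporter mRNA via RT-PCR and capillary electrophoresis, 24 h after dosing transiently transfected HepG2 cells. Gain or loss of signal fitted relative to DMSO.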
# [9] = ATG_VDRE_CIS: Attagene CIS-FACTORIAL HepG2 Assay for human Vitamin D Receptor Element (VDRE) (AID 2282968); conditions: HepG2 VDRE cis-reporter transcription, actives raise or lower the signal
# How it was run: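 Steps: transfect HepG2 with multiple reporter transcription units; dose chemicals 24 h; isolate RNA; RT-PCR; label with 6-FAM primer extension; HpaI digest; capillary electrophoresis. Curves fitted both directions against DMSO.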
# [10] = target: X-box-binding protein 1 (Homo sapiens) (UniProt P17861); experiment: ATG_Xbp1_CIS: Attagene CIS-FACTORIAL HepG2 Assay for human X-box Binding Protein 1 (XBP1) (AID 2282972); conditions: HepG2 XBP1 cis-element reporter, Attagene multiplex; actives raise or lower the signal
# Sequence of X-box-binding protein 1 (Homo sapiens) (P17861 whole entry, looked up): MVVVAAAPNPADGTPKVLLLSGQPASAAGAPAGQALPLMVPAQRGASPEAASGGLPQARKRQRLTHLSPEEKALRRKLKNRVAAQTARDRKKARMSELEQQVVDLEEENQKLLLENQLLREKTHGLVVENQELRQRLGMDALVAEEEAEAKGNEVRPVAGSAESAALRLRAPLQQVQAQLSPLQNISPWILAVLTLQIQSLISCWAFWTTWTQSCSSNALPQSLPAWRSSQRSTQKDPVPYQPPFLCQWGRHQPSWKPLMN
# How it was run: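 Human hepatoma HepG2, cis-element reporter system, 24 h treatment; mRNA quantified by RT-PCR/CE fluorescence; fit relative to DMSO.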
# [11] = target: Transcriptional activator Myb (Homo sapiens) (UniProt P10242); experiment: ATG_Myb_CIS: Attagene CIS-FACTORIAL HepG2 Assay for human Myeloblastosis (Myb) Proto-Oncogene Transcription Factor (AID 2282986); conditions: HepG2 Attagene CIS-FACTORIAL Myb reporter transcription; actives raise or lower the signal
# Sequence of Transcriptional activator Myb (Homo sapiens) (P10242 whole entry, looked up): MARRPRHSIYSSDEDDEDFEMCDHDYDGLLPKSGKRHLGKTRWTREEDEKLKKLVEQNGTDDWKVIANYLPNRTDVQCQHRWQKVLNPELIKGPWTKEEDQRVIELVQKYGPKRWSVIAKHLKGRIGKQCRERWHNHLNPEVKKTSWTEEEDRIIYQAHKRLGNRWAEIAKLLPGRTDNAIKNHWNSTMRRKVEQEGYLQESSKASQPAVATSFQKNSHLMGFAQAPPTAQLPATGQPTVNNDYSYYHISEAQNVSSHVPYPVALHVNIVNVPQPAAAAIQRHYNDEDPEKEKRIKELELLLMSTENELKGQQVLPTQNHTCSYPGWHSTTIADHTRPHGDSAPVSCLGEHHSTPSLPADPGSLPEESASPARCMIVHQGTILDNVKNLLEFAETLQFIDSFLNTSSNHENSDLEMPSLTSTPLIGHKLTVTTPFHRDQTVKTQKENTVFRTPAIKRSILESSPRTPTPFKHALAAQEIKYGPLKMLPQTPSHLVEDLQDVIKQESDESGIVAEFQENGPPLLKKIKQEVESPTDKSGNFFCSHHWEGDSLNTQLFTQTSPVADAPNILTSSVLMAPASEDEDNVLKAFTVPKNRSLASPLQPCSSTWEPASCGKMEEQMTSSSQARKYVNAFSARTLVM
# How it was run: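 Fluorescence signals from capillary electrophoresis of RT-PCR-amplified reporter cDNA give the read-out. Cells: HepG2 transfected with multiple cis-regulated reporter units. Exposure lasts 24 hours; DMSO defines baseline for gain or loss of signal.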
# [12] = target: Nuclear respiratory factor 1 (Homo sapiens) (UniProt Q16656); experiment: ATG_NRF1_CIS: Attagene CIS-FACTORIAL HepG2 Assay for human Nuclear Respiratory Factor 1 (NRF1) Orphan Gene (AID 2282987); conditions: HepG2 NRF1 cis-element reporter, Attagene multiplex; actives raise or lower the signal
# Sequence of Nuclear respiratory factor 1 (Homo sapiens) (Q16656 whole entry, looked up): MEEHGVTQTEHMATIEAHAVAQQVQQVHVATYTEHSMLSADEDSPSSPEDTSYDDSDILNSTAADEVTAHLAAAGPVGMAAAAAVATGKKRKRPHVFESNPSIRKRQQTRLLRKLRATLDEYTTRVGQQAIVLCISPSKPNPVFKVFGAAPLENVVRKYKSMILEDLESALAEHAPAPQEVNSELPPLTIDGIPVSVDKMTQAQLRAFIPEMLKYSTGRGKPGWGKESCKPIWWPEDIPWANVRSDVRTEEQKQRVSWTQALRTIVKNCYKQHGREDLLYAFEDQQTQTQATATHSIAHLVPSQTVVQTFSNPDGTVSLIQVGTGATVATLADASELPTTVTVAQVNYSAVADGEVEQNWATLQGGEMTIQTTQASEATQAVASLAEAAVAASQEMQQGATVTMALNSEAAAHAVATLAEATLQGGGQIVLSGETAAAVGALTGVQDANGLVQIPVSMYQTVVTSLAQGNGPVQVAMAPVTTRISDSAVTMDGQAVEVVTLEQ
# How it was run: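 Transcriptional reporter readout, one component of a 52-endpoint multiplexed HepG2 panel. Exposure 24 h; mRNA detected via RT-PCR and fluorescent capillary electrophoresis; fitting in both directions against DMSO.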
# [13] = target: Myc proto-oncogene protein (Homo sapiens) (UniProt P01106); experiment: ATG_Myc_CIS: Attagene CIS-FACTORIAL HepG2 Assay for human Myelocytomatosis (Myc) Proto-Oncogene Transcription Factor (AID 2282990); conditions: HepG2, Attagene cis-reporter transcription factor activity; actives raise or lower the signal
# Sequence of Myc proto-oncogene protein (Homo sapiens) (P01106 whole entry, looked up): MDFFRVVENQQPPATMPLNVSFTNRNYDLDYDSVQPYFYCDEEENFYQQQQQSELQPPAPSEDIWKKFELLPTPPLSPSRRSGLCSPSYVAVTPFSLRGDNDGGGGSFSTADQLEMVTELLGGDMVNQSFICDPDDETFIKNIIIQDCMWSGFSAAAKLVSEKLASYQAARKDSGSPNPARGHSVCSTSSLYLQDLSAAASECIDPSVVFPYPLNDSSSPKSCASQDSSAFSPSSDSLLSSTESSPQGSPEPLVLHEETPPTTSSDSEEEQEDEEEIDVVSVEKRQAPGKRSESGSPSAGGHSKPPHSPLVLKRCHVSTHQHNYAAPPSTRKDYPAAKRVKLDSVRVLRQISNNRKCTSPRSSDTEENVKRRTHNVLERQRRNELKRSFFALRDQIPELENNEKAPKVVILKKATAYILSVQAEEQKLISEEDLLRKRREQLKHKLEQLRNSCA
# How it was run: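 DMSO-normalised, bidirectionally fitted reporter mRNA signal. HepG2 cells transfected with cis reporter constructs, treated 24 h; transcripts detected by RT-PCR, 6-FAM primer extension and CE.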
# [14] = ATG_NRF2_ARE_CIS: Attagene CIS-FACTORIAL HepG2 Assay for human Nuclear Factor Erythroid 2 Related Factor 2 (NFR2) response to Antioxidant Response Elements (ARE) (AID 2282992); conditions: HepG2 Attagene ARE/NRF2 reporter, transcription factor activity; actives raise or lower the signal;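 on AC50: reporter mRNA level measured by RT-PCR and capillary electrophoresis fluorescence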
# How it was run: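 Fluorescence intensity of reporter-specific cDNA fragments, separated by capillary electrophoresis, reflects mRNA induction in transfected HepG2 cells at 24 h. Activity is fitted bidirectionally, DMSO serving as baseline.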
# [15] = target: Cellular tumor antigen p53 (Homo sapiens) (UniProt P04637); experiment: ATG_p53_CIS: Attagene CIS-FACTORIAL HepG2 Assay for human p53 Transcription Factor (AID 2282994); conditions: HepG2 p53 cis-element reporter, Attagene mRNA; actives raise or lower the signal
# Sequence of Cellular tumor antigen p53 (Homo sapiens) (P04637 whole entry, looked up): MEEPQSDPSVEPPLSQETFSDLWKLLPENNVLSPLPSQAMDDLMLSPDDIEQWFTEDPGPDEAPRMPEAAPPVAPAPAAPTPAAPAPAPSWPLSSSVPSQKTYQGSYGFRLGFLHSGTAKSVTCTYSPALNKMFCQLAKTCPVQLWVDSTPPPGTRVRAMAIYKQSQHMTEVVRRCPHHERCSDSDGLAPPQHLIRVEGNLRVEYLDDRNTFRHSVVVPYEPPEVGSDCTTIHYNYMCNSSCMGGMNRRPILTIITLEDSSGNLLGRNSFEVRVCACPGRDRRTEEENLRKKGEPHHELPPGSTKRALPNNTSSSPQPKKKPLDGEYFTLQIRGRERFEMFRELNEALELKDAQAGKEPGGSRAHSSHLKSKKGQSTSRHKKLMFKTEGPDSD
# How it was run: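 Transiently transfected HepG2 (multiple cis reporter transcription units); exposure 24 h; reporter RNA via RT-PCR, 6-FAM extension, 2 h HpaI digest at 37 C, CE detection; DMSO baseline.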
# [16] = target: Nuclear receptor subfamily 1 group I member 2 (Homo sapiens) (UniProt O75469); experiment: ATG_PXR_TRANS: Attagene TRANS-FACTORIAL HepG2 Assay for human Pregnane X Receptor (PXR) (AID 2283008; active means hit-call score of the fitted dose curve at least 0.9, where 1 is the maximum)
# How it was run: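 Transient HepG2 transfectants carrying multiplexed reporter transcription units; PXR activity read through a Gal4 chimera. 24 h exposure. RT-PCR/CE fluorescence; upward curve fit referenced to DMSO.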
# [17] = ATG_XTT_Cytotoxicity: Cytotoxicity Assessment in the Attagene TRANS-FACTORIAL HepG2 Assay (AID 2283584; active means hit-call score of the fitted dose curve at least 0.9, where 1 is the maximum)
# How it was run: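 Cells: human HepG2, transiently transfected with MRTU reporter constructs. Exposure 24 h. Readout: XTT, cell number. Baseline/neg ctrl DMSO; loss-of-signal scored.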
# [18] = target: Heat shock factor protein 1 (Homo sapiens) (UniProt Q00613); experiment: ATG_HSE_CIS: Attagene CIS-FACTORIAL HepG2 Assay for human Heat Shock Transcription Factor 1 (HSE) (AID 2282953); conditions: HepG2 HSE cis-reporter, Attagene RNA transcription; actives raise or lower the signal
# Sequence of Heat shock factor protein 1 (Homo sapiens) (Q00613 whole entry, looked up): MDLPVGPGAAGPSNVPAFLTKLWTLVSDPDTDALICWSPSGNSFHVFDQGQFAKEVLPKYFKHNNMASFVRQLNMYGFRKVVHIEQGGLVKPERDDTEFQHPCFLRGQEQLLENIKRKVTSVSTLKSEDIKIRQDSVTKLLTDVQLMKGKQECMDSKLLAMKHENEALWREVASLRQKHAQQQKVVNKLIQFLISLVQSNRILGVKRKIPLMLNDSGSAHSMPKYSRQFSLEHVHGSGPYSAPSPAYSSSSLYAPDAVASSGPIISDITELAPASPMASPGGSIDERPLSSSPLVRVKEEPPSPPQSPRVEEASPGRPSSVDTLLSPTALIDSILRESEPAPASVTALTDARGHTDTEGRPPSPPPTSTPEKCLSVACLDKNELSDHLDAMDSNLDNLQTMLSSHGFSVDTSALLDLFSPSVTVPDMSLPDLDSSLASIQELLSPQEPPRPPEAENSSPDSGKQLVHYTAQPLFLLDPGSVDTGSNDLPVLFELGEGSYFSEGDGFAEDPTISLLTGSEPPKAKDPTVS
# How it was run: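 Endogenous transcription factor activity in transiently transfected HepG2, read as reporter mRNA by RT-PCR with fluorescent capillary electrophoresis after 24 h. Gain or loss of signal fitted versus DMSO baseline.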
# [19] = ATG_Oct_MLP_CIS: Attagene CIS-FACTORIAL HepG2 Assay for human Octamer-Binding Transcription Factor (Oct) (AID 2282993); conditions: HepG2 Attagene cis-factorial Oct reporter, mRNA; actives raise or lower the signal
# How it was run: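 Readout is reporter transcript level from RT-PCR with fluorescent primer extension and capillary electrophoresis, fitted in both directions against DMSO. Transfected HepG2 reporter units report endogenous factor activity after 24 h dosing.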
# [20] = ATG_DR4_LXR_CIS: Attagene CIS-FACTORIAL HepG2 Assay for human Liver X Receptor (LXR), DR4 submotif (AID 2282929); conditions: HepG2 Attagene DR4 cis-reporter, mRNA transcription; actives raise or lower the signal
# How it was run: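 Measures endogenous transcription factor activity via a DR4-driven reporter transcript in human HepG2 cells. Compounds incubated 24 h; mRNA quantified by RT-PCR and capillary electrophoresis, analysed as gain or loss of signal versus DMSO.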
smiles,measurement,setting,value
Clc1ccc(Sc2cc(Cl)c(Cl)cc2Cl)cc1,outcome,[1],inactive
same,outcome,[2],inactive
same,outcome,[3],inactive
same,outcome,[4],inactive
same,outcome,[5],inactive
same,outcome,[6],inactive
same,outcome,[7],inactive
same,outcome,[8],inactive
same,outcome,[9],inactive
same,outcome,[10],inactive
same,outcome,[11],inactive
same,outcome,[12],inactive
same,outcome,[13],inactive
same,outcome,[14],inactive
same,outcome,[15],inactive
same,AC50,[16],2.22 µM (active)
same,outcome,[17],inactive
O=C(C1CCCCC1)N1CC(=O)N2CCc3ccccc3C2C1 (centres undefined),outcome,[18],inactive
same,outcome,[4],inactive
same,outcome,[5],inactive
same,outcome,[6],inactive
same,outcome,[7],inactive
same,outcome,[8],inactive
same,AC50,[9],13.7 µM (active)
same,outcome,[10],inactive
same,outcome,[11],inactive
same,outcome,[12],inactive
same,outcome,[13],inactive
same,outcome,[14],inactive
same,outcome,[19],inactive
same,outcome,[15],inactive
same,AC50,[16],8.4 µM (active)
Oc1ccc(Oc2ccccc2)cc1,outcome,[1],inactive
same,outcome,[2],inactive
same,outcome,[3],inactive
same,outcome,[18],inactive
same,outcome,[4],inactive
same,outcome,[5],inactive
same,outcome,[6],inactive
same,outcome,[7],inactive
same,outcome,[8],inactive
same,AC50,[9],38.4 µM (active)
same,outcome,[10],inactive
same,outcome,[11],inactive
same,outcome,[12],inactive
same,outcome,[13],inactive
same,outcome,[14],inactive
same,outcome,[15],inactive
same,outcome,[16],inactive
CCOc1ccc2c(c1)C(C)CC(C)(C)N2 (centres undefined),outcome,[1],inactive
same,outcome,[2],inactive
same,outcome,[3],inactive
same,outcome,[18],inactive
same,outcome,[4],inactive
same,outcome,[5],inactive
same,outcome,[6],inactive
same,outcome,[7],inactive
same,outcome,[8],inactive
same,AC50,[9],34 µM (active)
same,outcome,[10],inactive
same,outcome,[11],inactive
same,outcome,[12],inactive
same,outcome,[13],inactive
same,outcome,[14],inactive
same,AC50,[16],3.63 µM (active)
same,outcome,[17],inactive
CC(C)n1c(/C=C/[C@@H](O)C[C@@H](O)CC(=O)O)c(-c2ccc(F)cc2)c2ccccc21,outcome,[1],inactive
same,outcome,[2],inactive
same,outcome,[3],inactive
same,outcome,[18],inactive
same,AC50,[4],55.3 µM (active)
same,outcome,[5],inactive
same,outcome,[6],inactive
same,outcome,[7],inactive
same,outcome,[8],inactive
same,outcome,[10],inactive
same,outcome,[11],inactive
same,outcome,[13],inactive
same,AC50,[15],26 µM (active)
same,outcome,[16],inactive
CC(C)CC(=O)CC(C)C,outcome,[20],inactive
same,outcome,[2],inactive
same,outcome,[3],inactive
same,outcome,[18],inactive
same,outcome,[4],inactive
same,outcome,[5],inactive
same,outcome,[6],inactive
same,outcome,[7],inactive
same,outcome,[8],inactive
same,outcome,[9],inactive
same,outcome,[10],inactive
same,outcome,[11],inactive
same,outcome,[12],inactive
same,outcome,[13],inactive
same,outcome,[14],inactive
same,outcome,[19],inactive
same,outcome,[15],inactive
same,outcome,[16],inactive
same,outcome,[17],inactive
CCCC(=O)OC,outcome,[1],inactive
same,outcome,[2],inactive
same,outcome,[3],inactive
same,outcome,[18],inactive
same,outcome,[4],inactive
same,outcome,[5],inactive
same,outcome,[6],inactive
same,outcome,[7],inactive
same,outcome,[8],inactive
same,outcome,[9],inactive
same,outcome,[10],inactive
same,outcome,[11],inactive
same,outcome,[12],inactive
same,outcome,[13],inactive
same,outcome,[14],inactive
same,outcome,[19],inactive
same,outcome,[15],inactive
same,outcome,[16],inactive
Cc1ccnc(N)c1,outcome,[1],inactive
same,outcome,[2],inactive
same,AC50,[3],76.7 µM (active)
same,outcome,[18],inactive
same,outcome,[4],inactive
same,outcome,[5],inactive
same,outcome,[6],inactive
same,outcome,[7],inactive
same,outcome,[8],inactive
same,outcome,[10],inactive
same,outcome,[11],inactive
same,outcome,[12],inactive
same,outcome,[13],inactive
same,AC50,[14],66.8 µM (active)
same,outcome,[15],inactive
same,outcome,[16],inactive
same,outcome,[17],inactive
